About 6,500 (11%) of roughly 59,000 compounds were called active. About 15% were inconclusive and are not listed. This is one part of a sample in which actives are shown more often than they occur. Cut-off read from the data, not from the text of the source: active = max dye-equivalent concentration above about 10 nM; inconclusive = mostly about 1.1 nM to 9.6 nM; inactive = weaker than that.
experiment: qHTS Assay for Spectroscopic Profiling in A350 Spectral Region; conditions: Compound autofluorescence, 340/450 nm, Alexa 350 dye-equivalents; active compounds read high
Source text: NIH Molecular Libraries Screening Centers Network [MLSCN]
NIH Chemical Genomics Center [NCGC]
Occasionally, the artifactual effect may originate from the compounds own spectral or other biophysical properties which generally tend to track its assay concentration. Pre-screening/profiling the library with respect to the compounds spectral properties should help one exclude false positives early on. While the most informative fluorescent profiling data set is obtained by performing a full excitation and emission scan of each well by using a monochromator-based plate reader, such an approach is practical only on a very limited scale as scanning each well requires long time. An alternative approach, applied here, is to perform plate reader scans using selected excitation and emission wavelength pairs to generate a multidimensional relational database that correlates compound concentration and the respective relative fluorescence intensity at a given wavelength set. A standard curve of Alexa 350 (A 350) present on each plate as six-point concentration series, was used to compute a normalized fluorescence response, termed dye-equivalent concentration, for each compound at each concentration.
NCGC Assay Protocol Summary:
100 mM Tris buffer, pH 8.0
The wells in columns 1 through 4 of a Kalypsys polypropylene 1536-well compound plate were filled with standard solutions of fluorophore corresponding to the spectral region of interest. Solutions of A 350 were placed in the following wells: I1, J1: 3 mM, I2, J2: 300 uM, I3, J3: 30 uM, I4, J4: zero (DMSO), K1, L1: 3 uM, K2, L2: […], K3, L3: 300 nM, K4, L4: zero (DMSO).
Six uL of buffer were dispensed to 1536-well Greiner black plates. Compounds and dye standards (23 nL) were transferred via Kalypsys PinTool. The plates were incubated for 15 min at room temperature, and then read on ViewLux (Perkin-Elmer) High-throughput CCD imager using 340 nm and 450 nm excitation and emission filter set.
Keywords: NIH Roadmap, MLSCN, MLI, MLSMR, qHTS, NCGC, A350, A-350, Fluorescent Profiling.

SMILES | max dye-equivalent concentration
COC(=O)Cn1cc(C(=O)c2cccs2)c2ccccc21 | inactive
C=CCN(c1ccc(C(N)=O)cc1)S(C)(=O)=O | inactive
CS(=O)(=O)N(C(=O)NC(=O)NC1CCS(=O)(=O)C1)C1CCCCC1 (stereo not drawn) | inactive
CC(C)CCNC(=O)CN(C(=O)Cn1nnc(-c2ccc(F)cc2)n1)C1CCCC1 | inactive
Cc1c(C)c2c(c(C)c1O)CC[C@@](C)(CN1CCN(c3cc(N4CCCC4)nc(N4CCCC4)n3)CC1)O2 | 11 nM (active)
Cc1cccn2c(=O)c3cc(C#N)c(=O)n(CCCN4CCOCC4)c3nc12 | 12000 nM (active)
Cc1cc(=O)[nH]c(SCC(N)=O)c1C#N | inactive
CCOc1ccc(NC(=O)CC2NCCNC2=O)cc1 (stereo not drawn) | inactive
COc1cc2nc(N3CCN(C(=O)[C@@H]4CCCO4)CC3)nc(N)c2cc1OC | 830 nM (active)
CC(=O)Nc1cccc(-c2cnc3ccccc3n2)c1 | inactive
Cc1ccsc1CNn1cnnc1SCc1ccccc1F | inactive
CC(C)NS(=O)(=O)c1ccc(OCC(=O)Nc2ccc3c(c2)OCCO3)cc1 | inactive
Cc1ccnc(NC(=O)c2ccc(NC(=O)c3ccco3)cc2)c1 | inactive
COc1ccc(-c2cc(C(F)(F)F)nc(SCCC(=O)NCc3ccco3)n2)cc1 | inactive
Cc1cc(C)c2cc(CN(Cc3cccs3)Cc3nnnn3CC3CCCO3)c(=O)[nH]c2c1 (stereo not drawn) | inactive
COc1ccc(S(=O)(=O)N2CCCCC2)cc1Br | inactive
COc1ccc(Cl)cc1NC(=O)C1CC(=O)N(c2ccc(F)cc2)C1 (stereo not drawn) | inactive
O=C(O)[C@@H](S)[C@H](S)C(=O)O | inactive
Cc1cc(=O)cc(C)[nH]1 | inactive
O=C(c1ccco1)N1CCC2(CC1)CN(c1ncccn1)C2 | inactive
COc1ccc(OC)c(S(=O)(=O)N(C)CC(=O)N2CCN(c3ccccc3)CC2)c1 | inactive
Cc1cc(N2CCCCC2)nc2ccc(Cc3ccc4nc(N5CCCCC5)cc(C)c4c3)cc12 | 43 nM (active)
CC(C)C(c1nnnn1CCc1ccccc1)N1CCN(C(=O)c2ccco2)CC1 (stereo not drawn) | inactive

SMILES | max dye-equivalent concentration
Cc1cccc(Cn2c(N3CCN(c4ccccc4)CC3)nc3c2c(=O)n(C)c(=O)n3C)c1 | inactive
COc1cc(Cl)c(C)cc1NC(=O)CSc1nnc(-c2cccnc2)n1Cc1ccco1 | inactive
Cc1cnc(CNc2ncncc2-c2ccccc2Cl)cn1 | inactive
CC(NCCO)C(=O)C12CC3CC(CC(C3)C1)C2 (stereo not drawn) | 43 nM (active)
CCOC(=O)c1c(C)[nH]c(C(=O)COc2ccc3c(c2)OCO3)c1C | inactive
Cc1cc(=O)[nH]c(SCC(=O)N2c3ccccc3CC2C)n1 (stereo not drawn) | inactive
O=C(NCc1ccccn1)c1cnc2sccn2c1=O | inactive
CC(C)(C)OC(=O)c1c(N)n(CCCN2CCCC2=O)c2nc3ccccc3nc12 | 9100 nM (active)
CCCn1c(=NC(C)=O)c(C(=O)OCC)cc2c(=O)n3ccccc3nc21 | 4900 nM (active)
O=S(=O)(Nc1ccccn1)c1ccc(Oc2ccccc2)cc1 | inactive
COc1ccc(C2C(C(=O)N3CCN(c4ccc(OC)cc4)CC3)c3ccccc3C(=O)N2C)cc1 (stereo not drawn) | inactive
FC(F)(F)c1cccc(Nc2ncnc3ccccc23)c1 | inactive
O=C(COc1cccc(-n2cnnn2)c1)NCCC1=CCCCC1 | inactive
COc1ccc(C(=O)N2CCC3(CCCN(C(c4ccccc4)c4ccccc4)C3)CC2)cc1 | inactive
CCC(=O)Nc1cccc(NC(=O)CSc2nnnn2C2CCCC2)c1 | inactive
COc1ccc(CCN2C(=O)c3[nH]nc(-c4ccccc4O)c3C2c2ccc(C)cc2)cc1OC (stereo not drawn) | 140 nM (active)
Cc1ccc(Oc2nc3ccccc3n3c(C)nnc23)cc1 | inactive
COc1cc(NS(=O)(=O)c2ccc(NC(C)=O)cc2)cc(OC)c1 | inactive
Cc1ccnc(SCCn2c(Br)nc3c2c(=O)[nH]c(=O)n3C)n1 | inactive
O=S(=O)(O)CCN1CCOCC1 | inactive
CCOC(=O)CC1C(=O)NCCN1C(=O)COc1ccc(Br)cc1C (stereo not drawn) | inactive
Cc1c(C(=O)OCC(=O)N(CCC#N)c2ccccc2)oc2c1ccc1ccccc12 | 14 nM (active)
COc1ccc(CCNS(=O)(=O)c2ccc(C(=O)NCc3ccco3)cc2)cc1OC | inactive

SMILES | max dye-equivalent concentration
COc1ccccc1N1CCN(C(=O)CN(Cc2ccc(Cl)cc2)S(C)(=O)=O)CC1 | inactive
CCOc1ccccc1-n1c(SCC(=O)N2CCCC2)nnc1-c1ccoc1C | inactive
COC(=O)N1CCC2(CCCN(Cc3ccccc3OC)C2)CC1 | inactive
Cc1ccc(NC2=NC(c3ccccc3)n3c(nc(C)cc3=O)N2)cc1 (stereo not drawn) | inactive
COc1ccc(OC)c(S(=O)(=O)Nc2ccccc2F)c1 | 75 nM (active)
Cc1ccc(F)cc1NC(=O)c1cccc(N(C)C)c1 | inactive
CCNCc1cc2cc(C)ccc2[nH]c1=O | 53 nM (active)
O=C(Nc1nc2ccc(S(=O)(=O)N3CCCC3)cc2s1)C1CCCO1 (stereo not drawn) | inactive
Nc1ccc(SCCN2C(=O)c3ccccc3C2=O)cc1 | inactive
Cc1ccc(C2(c3ccc(C)cc3)NC(=O)N(Cc3c(C)noc3C)C2=O)cc1 | inactive
COCCn1c(-c2ccc(OC)c(OC)c2)nc2ccccc21 | inactive
O=C(CCCN1C(=O)CCC1=O)Nc1ccc(Cl)c(C(F)(F)F)c1 | inactive
CC(C)c1nc(-c2ccccn2)no1 | inactive
O=c1[nH]c(CSc2ncc(-c3ccc(F)cc3)n2Cc2ccco2)nc2ccccc12 | inactive
O=c1c(-c2cccs2)nc2cnc(Oc3ccccc3)nc2n1-c1ccccc1 | 21 nM (active)
CC1(C)C/C(=C(/C#N)C(N)=O)CCO1 | inactive
COCCCN1C(=O)c2ccc(C(=O)Nc3ccc(OC)cc3OC)cc2C1=O | inactive
CC(=O)Nc1cccc2c1[n+]([O-])c(C)c(C)[n+]2[O-] | inactive
CC(=O)Nc1ccc(-c2nn3c(C)nnc3s2)cc1C | inactive
O=C(Nc1ncccn1)c1cccs1 | inactive
Cc1ccc(Cn2c(C)nc3c(c2=O)c2nc4ccccc4nc2n3Cc2ccco2)cc1 | 1000 nM (active)
Cc1ccc(C(=O)NC2CC(C)(C)NC(C)(C)C2)c(C)c1 | inactive

From PubChem BioAssay AID590 (National Center for Advancing Translational Sciences (NCATS), 2007)
